Only some compounds are listed: those with a hit (about 11% of all), similar ones and a draw of the others.
Tau fluor cs: counter-screen for tau fibril formation inhibitors; tau K18 P301L Alexa594 fluorescence, heparin fibrillization; 280,000 compounds, 0.93% hits; Potency, µM (titrated, usually from 57.7 µM); AID 1463; note: nearly all actives have a fitted effect of over 55% in size
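Human K18 P301L tau (15 uM unlabeled plus 0.24 uM Alexa 594-labeled, final) in 100 mM sodium acetate pH 7 was mixed with compound and 20 uM heparin and incubated 6 hr at 37 C.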
G9a block: blocks human histone lysine methyltransferase G9a; Q96KQ7; G9a H3K9 monomethylation, AlphaScreen, 2 h; Potency, µM (series often up to 102 µM), hits mostly inhibitors; 350,000 compounds, 8.8% hits; note: nearly all actives have a fitted effect of over 75% in size
Target sequence (Q96KQ7 913-1193 limits assumed): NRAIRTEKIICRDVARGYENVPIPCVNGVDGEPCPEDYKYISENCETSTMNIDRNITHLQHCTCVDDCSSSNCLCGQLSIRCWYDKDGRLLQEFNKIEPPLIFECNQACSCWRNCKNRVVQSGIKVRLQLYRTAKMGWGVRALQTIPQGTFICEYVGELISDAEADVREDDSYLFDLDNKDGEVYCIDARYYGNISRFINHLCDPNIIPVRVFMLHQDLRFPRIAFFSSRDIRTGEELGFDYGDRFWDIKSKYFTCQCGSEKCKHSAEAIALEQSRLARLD
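AlphaScreen read-out: biotin-H3K9 peptide (500 nM) methylation by 20 nM enzyme with 20 uM SAM, 2 h at room temperature after 15 min compound preincubation; anti-monomethyl H3K9 antibody plus donor/acceptor beads, 10 min dark.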
Tau ThT inhib: blocks human tau fibril formation measured by thioflavin T | AID 1460 | Potency, µM (series often up to 57.4 µM), actives largely listed as inhibitors | recombinant tau K18 P301L, heparin-induced fibrillization, ThT fluorescence | 270,000 compounds, 2.1% hits; note: nearly all actives have a fitted effect of over 55% in size
Target sequence (P10636 561-689 P618L limits assumed): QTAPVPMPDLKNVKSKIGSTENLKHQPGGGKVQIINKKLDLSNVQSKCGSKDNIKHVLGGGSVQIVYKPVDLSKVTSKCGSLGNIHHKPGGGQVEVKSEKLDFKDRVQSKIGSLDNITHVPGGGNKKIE
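ThT emission at 510 nm, taken 1 hr after adding 30 uM dye, quantifies aggregates formed when 20 uM heparin acts on human tau K18 P301L for 6 hr at 37 C.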
Tau FP inhib: blocks human tau fibril formation measured by polarization. P10636. K18 P301L tau heparin fibrillization, Alexa594 FP, 6 h. Potency, µM (highest dose often 57.7 µM), actives largely listed as inhibitors. 280,000 compounds, 0.39% hits; note: nearly all actives have a fitted effect of over 55% in size
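Quantitative HTS format: compounds meet 15 uM recombinant K18 P301L tau and Alexa 594-tau tracer in 100 mM sodium acetate pH 7; 20 uM heparin triggers fibrillization at 37 C over 6 hr; FP gives the signal.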
FBPA coupling cs: counter-screen for Giardia aldolase inhibitors: coupling enzyme system. activity change, negative = inhibition, % at 58.2 µM, hits read low. 290,000 compounds, 0.67% hits. coupling enzyme system counterscreen, AmpLite Red fluorescence. AID 2472; in the data active = activity change below about -30%
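Coupling enzymes only (glyceraldehyde-3-phosphate) + compound, at 57.5 uM final, 10 min RT; add substrate/coupling/AmpLite Red mix, 20 min RT; fluorescence ex 525/em 598 nm. Actives flag coupling-system interference.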
Sfp inh: blocks B. subtilis Sfp PPTase activity | Q9F4F7 | 310,000 compounds, 3.5% hits | Potency, µM, hits mostly inhibitors | Biochemical Sfp PPTase activity, qHTS;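 note: the enzyme is Sfp with the accession as filed and its product quenches rhodamine fluorescence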
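Buffer: 50 mM Hepes-Na pH 7.6, 10 mM MgCl2, 0.01% Nonidet P-40, 0.01% BSA. Enzyme 15 nM, pre-exposed to compound 15 min; substrates then added and fluorescence change tracked over 30 min.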
Hits are given with their value; [ ] = remark or other dose. Unless noted, calls come from the whole dose curve; as a rule, active = well fitted curve in the direction sought with a large enough effect; inconclusive = small, poorly fitted or top-dose-only effect, or another doubt; inactive = no such curve, though single readings can be large; an effect the other way counts as inactive or inconclusive.

For CC(C)NCCOc1cccc(Br)c1 the results were Tau fluor cs inactive, G9a block 50.1µM, Tau ThT inhib inactive, Tau FP inhib inactive, FBPA coupling cs inactive and Sfp inh inactive.
For NC(=O)c1ccsc1NC(=O)CCS(=O)(=O)c1ccccc1 the results were Tau fluor cs inactive, G9a block inactive[12.7 µM], Tau ThT inhib inactive, Tau FP inhib inactive, FBPA coupling cs inactive and Sfp inh inactive.
For COc1cc(C#N)ccc1OC(=O)c1cccc(S(=O)(=O)N2CCN(C)CC2)c1 the results were G9a block 50.1µM.
`CC(=O)NCCNc1nc(-c2ccccc2C(F)(F)F)nc2ccccc12` gave Tau fluor cs inactive, Tau ThT inhib inactive, Tau FP inhib inactive, FBPA coupling cs inactive and Sfp inh inactive.
Screening Cc1cc2cc(CNS(=O)(=O)N(C)C)ccc2[nH]1 returned Tau fluor cs inactive, G9a block inconclusive, Tau ThT inhib inconclusive, Tau FP inhib inactive, FBPA coupling cs -35.8 and Sfp inh inactive.
`O=C(NCc1ccccc1Cl)C(=O)NCC(c1cccs1)S(=O)(=O)c1cccs1` (centres undefined) gave Tau fluor cs inactive, G9a block inactive, Tau ThT inhib inactive and Tau FP inhib inactive.
For CC1(CCC(=O)N2CCCC(N3CCN(c4ccc(F)cc4)CC3)C2)CC1 (centres undefined) the results were G9a block inactive and Sfp inh inactive.
CCOc1cc(N2CCOCC2)c(OCC)cc1NC(=O)C(C)C was read as Tau fluor cs inactive, G9a block inactive, Tau ThT inhib inactive, Tau FP inhib inactive, FBPA coupling cs inactive and Sfp inh inactive.
For CC(=O)c1ccc(NC(=O)c2cc3sccc3n2Cc2ccc(Cl)cc2)cc1 the results were Tau fluor cs inconclusive, G9a block inactive, Tau ThT inhib inactive and Tau FP inhib 10µM.
For CN(C)CCn1c(=S)[nH]c2ncccc2c1=O the results were Tau fluor cs inactive, G9a block 28µM, Tau ThT inhib inactive, Tau FP inhib inactive, FBPA coupling cs inactive and Sfp inh 50µM.
COc1cc(OC)cc(N2C(=O)CC(N3CCC(C(=O)N4CCCCC4)CC3)C2=O)c1 (centres undefined) was read as Sfp inh inactive.
For COc1cc(/C=N/NC(=O)Cc2ccc(Br)cc2)cc(OC)c1O the results were Tau fluor cs inactive, G9a block 50µM, Tau ThT inhib inactive, Tau FP inhib inactive, FBPA coupling cs inactive and Sfp inh inactive.
`Cc1ccccc1N1CCN(C(=S)c2ccc([N+](=O)[O-])cc2)CC1` gave Tau fluor cs inactive, G9a block 13µM, Tau ThT inhib inactive, Tau FP inhib inactive, FBPA coupling cs inactive and Sfp inh inconclusive.
For O=C(CSC(=S)N1CCCC1)N1CCN(S(=O)(=O)c2cccc([N+](=O)[O-])c2)CC1 the results were G9a block 40µM and Sfp inh 50µM.
For O=c1ccc(-c2nc3ccccc3n2Cc2ccc(Cl)cc2)c[nH]1 the results were G9a block inactive[2.33 µM], FBPA coupling cs inactive and Sfp inh inactive.
For O=C1CCCCCN1CP(=O)(O)CN1CCCCCC1=O the results were Tau fluor cs inactive, G9a block 50µM, Tau ThT inhib inactive, Tau FP inhib inactive, FBPA coupling cs inactive and Sfp inh inactive.
COc1ccc(-c2cn3c(C)c(C(=O)N4CCc5ccccc5C4)sc3n2)cc1 was read as G9a block 35µM, FBPA coupling cs inactive and Sfp inh inactive.
`Cc1ccc2c(c1)nnn2C1CCN(S(=O)(=O)c2ccc(C(=O)N3C(C)CCCC3C)cc2)CC1` (centres undefined) gave Tau fluor cs inactive, G9a block 25.1µM, Tau ThT inhib inactive, Tau FP inhib inactive and Sfp inh inactive.
For O=c1cc(-c2ccccc2)oc2cc(OCc3ccccc3)cc(O)c12 the results were Tau fluor cs inconclusive, G9a block inactive, Tau ThT inhib inactive, Tau FP inhib inactive, FBPA coupling cs inactive and Sfp inh inactive.
`Cc1ccc(Cc2nc3ccccc3nc2SCC(=O)NCc2ccccc2Cl)cc1` gave Tau fluor cs inactive, G9a block inactive, Tau ThT inhib inactive and Tau FP inhib inactive.
`CCc1nc2cccnc2n1-c1ccc(CC(=O)Nc2ccc(C)cc2)cc1` gave Tau fluor cs inactive, G9a block inactive, Tau ThT inhib inactive and Tau FP inhib inactive.
For Cc1cc(C(=O)NCc2ccc(C(=O)O)o2)c(C)o1 the results were Tau fluor cs inactive, G9a block inconclusive, Tau ThT inhib inactive, Tau FP inhib inactive, FBPA coupling cs inactive and Sfp inh inactive.
For O=C(CCS(=O)(=O)c1cccs1)Nc1ccc(C(=O)Nc2ccccc2F)cc1 the results were Tau fluor cs inactive, G9a block inactive, Tau ThT inhib inactive and Tau FP inhib inactive.
For COc1ccc(OC)c2sc(N(CCN(C)C)C(=O)c3ccc4ccccc4c3)nc12 the results were G9a block 16µM, FBPA coupling cs inactive and Sfp inh inconclusive.
Screening Cc1ccc(C)c2sc(NC(=O)c3ccc(S(=O)(=O)N4CCC(C)CC4)cc3)nc12 returned Tau fluor cs inactive, G9a block inactive, Tau ThT inhib inactive and Tau FP inhib inconclusive.
CC(=O)c1ccc(OC(=O)C2CSC3(C)CCC(=O)N23)cc1 (centres undefined) was read as G9a block inactive[12.7 µM].
`COc1ccc(C(=S)N2CCN(S(=O)(=O)c3ccccc3)CC2)cc1` gave G9a block inactive and Sfp inh inactive.
`Cc1cccc(NC2=C(NC(=O)c3ccccc3)C(=O)c3ccccc3C2=O)c1` gave Tau fluor cs inactive, G9a block 3.2µM, Tau ThT inhib inconclusive, Tau FP inhib inactive, FBPA coupling cs -41 and Sfp inh 20µM.
`CSC1=C(C#N)C(c2ccccc2Cl)C2=C(N1)c1ccccc1C2=O` (centres undefined) gave Tau fluor cs inconclusive, G9a block 16µM, Tau ThT inhib 28µM, Tau FP inhib inconclusive, FBPA coupling cs inactive and Sfp inh inactive.
`C[N+](C)(C)CC(=O)N/N=C/c1c2ccccc2cc2ccccc12` gave G9a block 35µM and Sfp inh inactive.
Screening CCCS(=O)(=O)N1CCC(N2CCN(Cc3ccc(F)cc3)C(=O)C2=O)CC1 returned Tau fluor cs inactive, G9a block inactive[12.7 µM], Tau ThT inhib inactive and Tau FP inhib inactive.

Assay outcomes deposited in PubChem by National Center for Advancing Translational Sciences (NCATS).
